# Bioassay records: PubChem BioAssay, several laboratories
# E-sel TNF inh: blocks E-selectin expression induced by TNF alpha | HUVEC TNFa-induced E-selectin immunofluorescence, high content | inhibition, % at 2 µM | hit rate 0.71% among 120,000;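 active = inhibition above the batch mean plus 3 SD, and confirmed as a hit on visual image review, cut at about 43% in these data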
# F-actin modifier: cytoskeleton assembly modification | AID 836 | inhibition, % at 2 µM | hit rate 0.18% among 91,000 | HUVEC TNFa F-actin phalloidin imaging, high content;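 active = inhibition above the batch mean plus 3 SD and confirmed as a hit by visual image inspection, cut at about 30% in these data, passing the limit was not always enough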
# CYP2C9 inhib: inhibitors of human CYP2C9 | P11712 | CYP2C9 Supersomes, luciferin-H conversion, luminescence | inhibition, % at 5 µM | hit rate 20% among 96,000;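 active = blocking of liver enzyme CYP2C9 beyond about 50% at 5 µM, limit read from the data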
# Target sequence (P11712 whole entry, looked up): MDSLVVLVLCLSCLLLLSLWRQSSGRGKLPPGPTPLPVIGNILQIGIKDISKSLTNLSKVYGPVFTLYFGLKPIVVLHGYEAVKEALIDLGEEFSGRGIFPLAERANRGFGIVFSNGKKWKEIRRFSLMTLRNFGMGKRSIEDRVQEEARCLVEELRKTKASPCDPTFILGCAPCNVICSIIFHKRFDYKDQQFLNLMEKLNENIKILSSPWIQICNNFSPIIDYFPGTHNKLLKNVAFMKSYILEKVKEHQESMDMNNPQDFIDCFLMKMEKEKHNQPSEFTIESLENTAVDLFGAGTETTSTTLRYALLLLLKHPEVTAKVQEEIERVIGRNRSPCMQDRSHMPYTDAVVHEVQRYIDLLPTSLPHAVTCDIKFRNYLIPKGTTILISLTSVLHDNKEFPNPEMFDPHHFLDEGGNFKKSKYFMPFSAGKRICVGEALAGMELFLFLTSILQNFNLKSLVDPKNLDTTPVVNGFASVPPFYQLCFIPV
# CYP2C19 inhib: blocks human cytochrome P450 2C19. CYP2C19 Supersomes, luciferin-H EGE luminescence, 30 min. inhibition, % at 5 µM. hit rate 21% among 96,000. AID 778;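 active = CYP2C19 inhibition above a set limit at 5 µM in the primary screen, cut at about 50% in these data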
# CYP2C19 activ: cytochrome P450 2C19 (human) activation; activation factor at 5 µM; 96,000 tested, under 10 active; P33261; recombinant CYP2C19, luciferin-H EGE luminescence; hits give high values; 0 = fully inhibited enzyme, 1 = untreated enzyme;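 active = activation factor of at least 2 at 5 µM in the primary screen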
# CYP2C9 act: CYP2C9 (human) activation | P11712 | recombinant CYP2C9, luciferin-H conversion, luminescence; hits give high values; factor 1 = untreated enzyme, 0 = blocked | activation factor at 5 µM | hit rate 1.4% among 96,000 | AID 1024;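 active = activation factor of 2 or more for CYP2C9 at a 5 µM dose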
# Hits are given with their value; 0 = inactive; - = not tested or not shown. Sampled rows, rich in hits. Any-hit rate of the full collection: about 22%.
SMILES,E-sel TNF inh,F-actin modifier,CYP2C9 inhib,CYP2C19 inhib,CYP2C19 activ,CYP2C9 act
O=S(=O)(Nc1nc2ccccc2nc1NCc1ccco1)c1cccs1,0,0,78,0,0,0
CCOC(=O)N1CCC(n2c(SCC(=O)NCc3ccccc3)nc3ccccc3c2=O)CC1,0,0,53,60,0,0
Cc1cccc(/C=N/NC(=O)c2cc(-c3cccnc3)nc3c2c(C)nn3-c2ccccc2)c1,0,-,-,-,-,-
Cc1ccc(S(=O)(=O)N/N=C\c2cc([N+](=O)[O-])ccc2Cl)cc1,0,0,0,62,0,0
CC(=O)C1=C(O)C(=O)N(CCCn2ccnc2)C1c1ccc(Cl)cc1 (stereo not drawn),0,-,-,-,-,-
Cc1ccc(NC(=O)CCn2cccc2)cc1F,0,0,61,96,0,0
COc1cc(/C=C/C(=O)NCCn2c(C)cc3ccccc32)cc(OC)c1OC,0,-,-,-,-,-
O=C(NCC1CCCO1)c1ccc2c(c1)C(=O)N(C1CCCCC1)C2=O (stereo not drawn),0,0,61,0,0,0
Cn1c(Sc2ccc([N+](=O)[O-])cc2C(F)(F)F)nnc1-c1ccccc1,0,0,0,0,0,0
O=C(Cc1ccc(S(=O)(=O)N2CCOCC2)s1)NCC1CCCCC1,-,0,0,0,0,0
COC(=O)c1ccc(Nc2nc(C)cc(C)n2)cc1,0,0,0,0,0,0
O=C(CN1C(=O)c2cccc3cccc1c23)Nc1ccc2c(c1)OCO2,0,0,0,0,0,0
Cc1ccc2c(c1)-c1c(cnn1CC(=O)N(CCC#N)c1ccccc1)CO2,-,0,0,0,0,0
Cc1c(C(=O)Nc2ccc3oc(-c4cccnc4)nc3c2)oc2ccccc12,0,0,0,0,0,0
CCOC(=O)N1CCN(CC(=O)Nc2cc3c(cc2C(C)=O)OCO3)CC1,0,-,80,0,0,0
Cc1cc(C2C(C#N)=C(N)Oc3n[nH]c(C)c32)c(C)s1 (stereo not drawn),0,0,0,0,0,0
CSc1ccc(-c2nc(CSCC(=O)NCCCN3CCOCC3)c(C)o2)cc1,0,0,0,56,0,0
CCCCOc1ccccc1C1C(C(=O)OC)=C(C)N(C)C(C)=C1C(=O)OC,0,0,-,-,-,-
O=C(OCc1ccco1)c1ccc(S(=O)(=O)N2CCCCC2)cc1,0,0,0,0,0,0
COC(=O)C(NS(=O)(=O)c1ccc(C)cc1)c1ccccc1 (stereo not drawn),0,-,-,-,-,-
O=S(=O)(c1ccc(Cl)cc1)N1CCN(C2CCCCCC2)CC1,0,0,0,0,0,0
COc1cccc(C2=NN(C(=O)c3ccccc3)C(O)(C(F)(F)F)C2)c1 (stereo not drawn),0,0,92,89,0,0
CCCc1[nH]n(-c2nc3ccccc3s2)c(=O)c1C=NCCN1CCOCC1,0,0,0,0,0,0
O=C(NCc1ccco1)C1CCCN(S(=O)(=O)c2cccc3cccnc23)C1 (stereo not drawn),0,0,0,70,0,4.1
Cc1c(-c2ccccc2)[n+](=O)c2c(n1[O-])CCC2,0,0,-,-,-,-
SMILES,E-sel TNF inh,F-actin modifier,CYP2C9 inhib,CYP2C19 inhib,CYP2C19 activ,CYP2C9 act
c1cncc(-c2nc(NCC3COc4ccccc4O3)c3ccccc3n2)c1 (stereo not drawn),0,0,88,0,0,0
COc1ccc(NC(=O)CSc2nc3ccccc3c(=O)n2CCCN2CCCCC2)c(OC)c1,0,0,0,64,0,0
Cc1onc(-c2ccccc2Cl)c1C(=O)Nc1nn[nH]n1,-,-,0,0,0,0
COC(=O)c1cc(O)c(OCc2ccccc2)c(O)c1,0,0,91,95,0,0
CCCCNC(=O)C1CCN(c2nc(OC)nc(OC)n2)CC1,0,0,-,-,-,-
Cc1c(NS(=O)(=O)c2ccc3[nH]c(=O)[nH]c3c2)c(=O)n(-c2ccccc2)n1C,0,0,0,0,0,0
O=C(c1ccc(CS(=O)(=O)c2ccc(Br)cc2)o1)N1CCCCCC1,-,0,0,80,0,0
CCOc1cc(C2C(C(=O)c3ccc(C)o3)=C(O)C(=O)N2CCc2ccccc2)ccc1O (stereo not drawn),0,0,0,0,0,0
O=C1COc2ccc(C(=O)NCc3ccco3)cc2N1,0,0,0,0,0,0
Cc1ccc(C(=O)Nc2cccnc2)cc1S(=O)(=O)N1CCOCC1,0,-,0,0,0,0
Clc1ccc(C(c2nnnn2CCc2ccccc2)N2CCSCC2)cc1 (stereo not drawn),0,0,79,80,0,0
C/C(=N\NC(=O)c1c(Cl)c(C)nn1C)c1cccc(NC(=O)COc2ccccc2)c1,0,0,0,0,0,0
CCc1ccc(S(=O)(=O)NCCc2cn3cccc(C)c3n2)s1,0,-,-,-,-,-
C=CC[N+](C)(C)C/C(Cl)=C(\Cl)c1ccccc1,0,0,55,0,0,0
O=S(=O)(Nc1ncnc2sc3c(c12)CCC3)c1ccc(Cl)s1,-,0,80.6,0,0,0
CCc1cccc2c(C=C(C#N)C#N)cn(CC(=O)N3CCCC3)c12,0,0,0,0,0,0
Cc1occc1C(=O)n1nnc2ccccc21,0,0,0,0,0,0
CC(=O)N1CCCc2cc(S(=O)(=O)Nc3ccc4c(c3)OCO4)ccc21,-,-,87,99,0,0
O=C(O)c1ccc(N2Cc3ccccc3C2)cc1O,0,0,53,0,0,0
Nn1c(SC/C=C/c2ccccc2)nnc1-c1ccncc1,0,0,0,54,0,0
CCOC(=O)c1cnc(SCC(=O)c2ccc(C)cc2)nc1N,0,0,-,-,-,-
O=C(CCS(=O)(=O)c1ccccc1)Nc1ccc(N2CCOCC2)cc1,0,-,-,-,-,-
COc1cc(C2C(C(=O)c3ccco3)=C(O)C(=O)N2CCc2ccccc2)ccc1O (stereo not drawn),0,-,54,0,0,0
CCOC(=O)C1=C(C)NC(C)=C(C(=O)OCC)C1C(=O)OCC(=O)N1CCc2ccccc2C1,0,0,79,56,0,0
Cn1nccc1C(=O)N1CCCC(C(=O)c2cccc3ccccc23)C1 (stereo not drawn),0,-,-,-,-,-
SMILES,E-sel TNF inh,F-actin modifier,CYP2C9 inhib,CYP2C19 inhib,CYP2C19 activ,CYP2C9 act
O=C1c2ccccc2C(=O)N1CCSC(=S)N1CCOCC1,0,0,0,55,0,0
CCOC(=O)C1CCN(Cc2ccc(Cl)c(Cl)c2)CC1,0,0,50.9,0,0,0
CCCN1CCN(CCCNC(=O)Cn2nc(-c3ccc(C)cc3)ccc2=O)CC1,0,0,0,0,0,0
CN1CCN(C(=S)NC(=O)/C=C/c2cccc3ccccc23)CC1,0,0,0,0,0,3
COC(=O)CN(c1ccccn1)S(=O)(=O)c1ccccc1,0,0,0,0,0,0
Cc1ccc(S(=O)(=O)NCCN2CCOCC2)c(C)c1C,0,-,-,-,-,-
CCCn1nc2cc(C(=O)NC3CCCc4ccccc43)ccc2c1OCC (stereo not drawn),0,0,0,0,0,0
CNc1ncc(C(=O)c2ccc(Cl)cc2)s1,0,0,0,65.4,0,0
COc1ccc(CNC(=O)c2cnn3c(C(F)F)cc(C)nc23)cc1,0,0,-,-,-,-
